Screening results deposited in PubChem by National Center for Advancing Translational Sciences (NCATS).
Shiga toxin inh: inhibitors of Shiga toxin in Vero cells; hit rate 9.2% among 290,000; Vero cells, Shiga toxin protein synthesis inhibition reporter; inhibition, % at 38.7 µM; in the data active = inhibition mostly above about 28%, no sharp cut-off; inactive = mostly below about 43%
MARV entry inh: inhibitors of Marburg virus binding or cell entry | Marburg virus pseudotyped entry inhibition, cell reporter | Potency, µM (top dose mostly 37.8 µM), hits mostly inhibitors | hit rate 1.8% among 300,000 | AID 540276; calls by dose curve; tested in HEK293 cells
CHX counter: counter-screen hit for Shiga toxin inhibitors, cycloheximide; cell reporter, cycloheximide protein synthesis inhibition counterscreen; max response, %; hit rate 12% among 300,000; in the data active = max response mostly above about 13%, no sharp cut-off; inactive = mostly below about 14%; also: read at 38.3 µM for the half of the compounds with a filed dose
Pf growth 48h: P. falciparum growth inhibition at 48 hours (one generation); P. falciparum luciferase growth in erythrocytes, 48 h; Potency, µM (top dose mostly 28.7 µM), hits mostly inhibitors; hit rate 5.9% among 310,000
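Here the parasites carry a stable luciferase gene and grow inside erythrocytes in Albumax-based RPMI medium with compound for one erythrocytic cycle. Activity is scored as loss of luminescent signal.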
Pf growth 96h: inhibits malaria parasite growth, 96 h; Potency, µM (series often up to 28.7 µM), hits mostly inhibitors; AID 504834; hit rate 6.9% among 320,000; P. falciparum luciferase reporter growth, 96 h
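Delayed-death screen, second-generation endpoint: infected erythrocytes, 2% hematocrit, 0.05% parasitemia final; 96 hours at 37 C, 5% CO2; luciferase detection reagent; luminescence decrease equals reduced growth.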
Lassa entry inh: Lassa virus entry inhibition; Lassa virus pseudotype entry inhibition, cell reporter; Potency, µM (highest dose often 37.9 µM), hits mostly inhibitors; hit rate 1.2% among 300,000; calls by dose curve; tested in HEK293 cells; also: nearly all actives have a fitted effect of over 50% in size
A number is an active result; i = inactive; ? = inconclusive; nt = not tested or not shown; ! = a repeat was not active; [ ] = another dose, or the depositor's remark. Shown are actives, neighbours in structure and some others; about 19% of the full set was active somewhere. Unless noted, calls follow the shape of the dose curve; as a rule, active = well fitted inhibition curve with a large enough effect; inconclusive = small, poorly fitted or top-dose-only effect, or another doubt; inactive = no such curve, though single readings can be large or run the other way.

SMILES	Shiga toxin inh	MARV entry inh	CHX counter	Pf growth 48h	Pf growth 96h	Lassa entry inh
CCCCOC(=O)Nc1nc2ccccc2s1	69	i	26	i	i	?
CCn1c(SCC(=O)O)nnc1-c1ccc(S(=O)(=O)N2CCCC2)cc1	i	i	i	i	?	?
O=C1NC(c2ccc(O)cc2)Nc2ccccc21 (stereo not given)	i	?	13	i	i	i
Cc1cc(-c2nn(-c3ccccc3F)cc2CN2CCC(C(N)=O)CC2)c(C)s1	i	nt	i	i	8.28µM	nt
COc1ccc(C/C(C)=N\NC(=O)c2c[nH]c3ccccc23)cc1OC	71	nt	29	i	i	nt
Cc1ccc(CNC(=O)c2ccccc2N(C)S(C)(=O)=O)cc1	i	i	i	i	i	i
O=C(Nc1ccc(Cl)cc1Cl)N1CCN(c2ncccn2)CC1	i	nt	i	i	i	nt
COc1cccc(C(=O)NCCSc2ccc(F)cc2)c1	57	i	39	i	i	?
CC(C)N1CCCC(CNC(=O)CCc2nnc(CCCCc3ccccc3)o2)C1 (stereo not given)	i	i	i	i	?	i
Cc1cc2c(c(=O)n1Cc1ccccn1)C(C(C)C)C(C#N)=C(N)O2 (stereo not given)	i	i	i	i	i	i
Cn1c(N)c(Br)c(-c2ccc(F)cc2)c(C#N)c1=O	i	i	i	?	?	?
Cc1ccc(-n2nc3c(c2NC(=O)c2ccc(S(=O)(=O)N4CCOCC4)cc2)CSC3)c(C)c1	i	i	i	5.9µM	i	?
Cc1ccc(S(=O)(=O)N(CCCO)CC(O)CON=C2c3ccccc3-c3ccccc32)cc1 (stereo not given)	i	?	i	?	9.3µM	?
Cc1ccc(NC(=O)CSc2nc(NS(=O)(=O)c3ccccc3)cc(=O)[nH]2)cc1	i	?	i	nt	3.7µM	i
Cc1ccccc1/C=N/Nc1nc2ccccc2c(=O)n1O	75	?	20	i	i	i
COc1ccc2c(=O)cc(-c3cccnc3)oc2c1OC	i	i	i	i	i	i
Cc1ccc(C(=O)Nc2nc(=O)n(C)s2)cc1	73	i	36	i	i	i
CCc1nnc(NC(=O)CSc2nc3cc4c(cc3cc2C)OCCO4)s1	i	?	i	i	i	i
CN1OC(COC(=O)c2ccccc2)CC1c1ccccc1 (stereo not given)	94.1	i	40.8	i	i	i
CCOc1cc(/C=N/n2cnnc2)ccc1O	i	i	i	i	i	i
COc1ccc(C2C(C#N)=C(N)N(c3ccccc3C#N)C3=C2C(=O)CCC3)cc1CN1CCCC1 (stereo not given)	i	5.8µM	i	i	?	i
S=C(NCCc1ccncc1)Nc1ccccc1	i	i	i	i	?	i
COc1ccccc1C(=O)NCC(=O)N1CCN(S(=O)(=O)c2ccccc2C(F)(F)F)CC1	nt	nt	nt	?	8.28µM	nt
COc1ccc(Cl)cc1NC(=O)CN(C)CC(=O)Nc1cccc(S(=O)(=O)N2CCCC2)c1	nt	?	nt	?	3.3µM	?
Nc1nc(CN2CCN(C(=O)c3ccco3)CC2)nc(Nc2cccc(Cl)c2)n1	i	?	i	i	i	nt
SMILES	Shiga toxin inh	MARV entry inh	CHX counter	Pf growth 48h	Pf growth 96h	Lassa entry inh
CC(C)Cn1c(/C=C/c2ccccc2)nc2ccccc21	59.1	?	39.4	i	i	i
COc1ccc(O[C@H]2C=C[C@@H](c3ccccc3)O[C@@H]2COC(=O)CC/C(C)=N/O[C@@H](C)CN2CCCCc3nc(C)c(C)cc32)cc1	i	i	i	5.9µM	8.3µM	?
COc1ccc(/C=N/Nc2cc(N(C)C)nc(N(C)C)n2)cc1	i	4.5µM	i	?	12µM	?
COc1cccc(CCNC(=O)CCc2nnc(-c3ccc4c(c3)OCO4)o2)c1	i	nt	i	i	i	nt
COc1cccc(C2C(=O)c3ccccc3C2=O)c1	i	i	i	i	i	i
CC(NC(=O)c1ccc(OC2CCN(Cc3ccccn3)CC2)cc1)c1nccs1 (stereo not given)	i	?	i	i	13.1µM	i
Cn1cnnc1SCCC(=O)Nc1ccc(Cl)cc1	i	i	i	i	i	i
O=C(CC(c1ccccc1)c1ccccc1)NCCOCc1ccccc1	i	?	i	i	?	i
COc1ccc2c(c1)oc(=O)c1c3ccccc3[nH]c21	57	nt	62	?	?	nt
Cc1ccc(S(=O)(=O)N2CC=C(C(=O)NCc3ccccc3)CC2)cc1	i	i	i	i	i	i
CCOC(=O)c1nc(Nc2ccc(C(=O)O)cc2)c2ccccc2n1	i	i	i	i	i	i
O=C1CCSc2cccc3cccc(c23)N1	i	i	i	i	i	i
Cc1ccc(N(C)S(=O)(=O)c2cccc(C(=O)Nc3ccc(C)cn3)c2)cc1	nt	?	nt	2.1µM	5.2µM	?
O=C(C1=C(O)C(=O)N(CCCN2CCOCC2)C1c1ccncc1)c1cc2ccccc2o1 (stereo not given)	i	nt	i	i	?	nt
CC1(C(=O)N/N=C/c2ccc([N+](=O)[O-])o2)CC1(Br)Br (stereo not given)	i	?	i	?	10µM	13µM
COc1ccccc1OCCn1cc(C=O)c2ccccc21	i	?	i	i	?	i
COc1cc([C@H]2C(C(=O)c3cccs3)=C(O)C(=O)N2c2cc(C)on2)ccc1O	nt	i	nt	nt	nt	nt
COc1ccc(CN(C)C(=O)COC(=O)c2cnc(Cl)c(Cl)c2)cc1	nt	i	nt	nt	nt	i
Cc1ccccc1NC(=S)N(Cc1ccccn1)Cc1ccccc1Cl	i	?	i	?	?	?
Cc1ccc(Nc2cc(=O)[nH]c(=O)[nH]2)cc1Cl	i	nt	i	?	i	nt
CC(C)CC(=O)NC(=S)Nc1ccccc1C(=O)Nc1ccccc1	i	?	i	i	nt	i
Cc1cc(C(=O)CSc2n[nH]c(N)n2)c(C)n1-c1ccc2c(c1)OCO2	i	?	10.0	i	11.7µM	i
CCOC(=O)Cc1csc(NS(C)(=O)=O)n1	i	i	i	nt	i	i
NS(=O)(=O)c1ccc(NC(=O)c2ccc3c(c2)OCO3)cc1	i	?	i	i	i	?
O=C(CN1C(=O)CC(c2ccccc2)S(=O)(=O)c2ccccc21)N1CCOCC1 (stereo not given)	i	nt	i	i	i	nt
SMILES	Shiga toxin inh	MARV entry inh	CHX counter	Pf growth 48h	Pf growth 96h	Lassa entry inh
CCC(=O)CC(c1ccccc1)c1c(O)c2ccccc2sc1=O (stereo not given)	i	i	i	i	i	i
CC(NC(=O)C1=CC=CN2CCS(=O)(=O)N=C12)c1ccc(Cl)cc1Cl (stereo not given)	nt	i	nt	i	?	i
COC(=O)C1=C(N)Oc2cc(C)n(CCc3ccccc3)c(=O)c2C1c1cccnc1 (stereo not given)	i	?	i	10µM	?	i
Cc1ccc(N2C(=O)c3ccccc3C2=O)cc1	91.2	i	40.8	i	i	i
O=C(NCCCNC(=O)c1cnccn1)c1ccc(Cl)cc1	i	i	i	i	i	i
Cc1cc[n+](CC(=O)c2ccccc2)c2ccccc12	i	?	i	?	i	?
C/C(=N\Nc1nc2ccccc2[nH]1)c1ccc2c(c1)OCO2	65.0	11.6µM	35.5	?	?	?
CC1(C(=O)Nc2ccc3ccccc3c2)CC1(Br)Br (stereo not given)	65.3	i	28.9	i	i	i
COc1cccc(CNC(C)(C)CO)c1OCc1ccc(Cl)cc1	i	?	i	?	i	i
O=C(N1CCN=C1SCc1cccnc1)C12CC3CC(CC(C3)C1)C2	i	?	i	14.7µM	i	?
Cc1[nH]n(-c2nc(-c3cccc([N+](=O)[O-])c3)cs2)c(=O)c1C	54	i	37	i	i	i
CCC(C)NC(=O)c1ccccc1NC(=O)/C(=C/c1ccc(OC)cc1)c1ccccc1 (stereo not given)	i	?	i	?	12µM	?
